Outcome and AC50 data for 5 molecules are collected here from PubChem BioAssay (EPA / NIEHS).

“And” between values parts separate entries of the source, which are not always exact repeats. Equal entries are not always repeated. The source made the active and inactive calls. Rule for the calls: active = hit-call score of the fitted dose curve at least 0.9, where 1 is the maximum; inactive = score below 0.9.

Read-out in test [1]: Intercellular Adhesion Molecule 1 (ICAM1), ICAM1 (gene 3383)
Briefly: BSK_hDFCGF_ICAM1: BioMAP Diversity Plus: hDFCGF Assay for Intercellular Adhesion Molecule 1 (ICAM1) Biomarker Activity (AID 2284287). The following applies: primary human foreskin fibroblasts. In outline: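 ICAM-1 ELISA readout 24 h after dosing, DMSO as baseline, in human dermal foreskin fibroblast cultures. Cytotoxicity checked in parallel wells by SRB staining (0.1% SRB, 10% TCA fixation, 560 nm).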

Read-out in test [2]: TIMP metallopeptidase inhibitor 2 (TIMP2), TIMP2 (gene 7077)
Briefly: BSK_hDFCGF_TIMP2: BioMAP Diversity Plus: hDFCGF Assay for TIMP metallopeptidase inhibitor 2 (TIMP2) Biomarker Activity (AID 2284289). The following applies: primary human foreskin fibroblasts. Put shortly:
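Primary human foreskin fibroblasts in the hDFCGF system, dosed for 24 h; TIMP-2 level measured by ELISA, fitted in the positive direction against DMSO; cytotoxicity checked in parallel by sulforhodamine B total protein staining.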

Read-out in test [3]: Vascular cell adhesion molecule 1 (VCAM1), VCAM1 (gene 7412)
In words: BSK_IMphg_VCAM1: BioMAP Diversity Plus: IMphg Assay for Vascular cell adhesion molecule 1 (VCAM1) Biomarker Activity (AID 2284286). The following applies: primary human endothelial cells with macrophages. Here is the method:
(§1) BSK_IMphg is a cell-based, multiplexed-readout assay that uses venular endothelial cells and macrophages, a human vascular primary cell, with measurements taken at 24 hours after chemical dosing in a microplate: 96-well plate.BSK_IMphg_VCAM1 is an assay component measured in the BSK_IMphg assay. It measures VCAM-1 antibody related to regulation of gene expression using ELISA technology.Data from the assay component BSK_IMphg_VCAM1 was analyzed at the endpoint, BSK_IMphg_VCAM1, in the positive analysis fitting direction relative to DMSO as the negative control and baseline of activity. Using a type of binding reporter, gain or loss-of-signal activity can be used to understand protein changes. To generalize the intended target to other relatable targets, this assay endpoint is annotated to the 'cell adhesion molecules' intended target family, where the subfamily is 'Immunoglobulin CAM'.
(§2) The levels of cell surface (or secreted, indicated by the prefix "s") biomarker endpoints were measured by ELISA. Overt cytotoxicity to cells in confluent adherent cultures (all systems other than the BT system) was assessed by measuring total protein levels using sulforhodamine B (SRB) staining in parallel cultures at the time of biomarker measurements, indicated as SRB endpoints. For proliferation assays for adherent cell types, individual cell types are cultured at sub-confluence and relative cell numbers quantified by SRB staining at time points optimized for each system (48 h: 3C and CASM3C systems; 72 h: BT and HDF3CGF systems; 96 h: SAg system). SRB was performed by staining cells with 0.1% SRB after fixation with 10% TCA and reading wells at 560 nm.Viability and proliferation of PBMC (T cells) was quantified by Alamar Blue reduction for the SAg and BT systems. […] Then, Alamar Blue (20 uL/well) (Invitrogen, Cat DAL1100) was added for 6 h, and the plates were read with a fluorescence microplate reader at 546/580 nm (excitation/emission). […] Plates were read after 6 h.

Read-out in test [4]: CD40, CD40 (gene 958)
Briefly: BSK_IMphg_CD40: BioMAP Diversity Plus: IMphg Assay for CD40 Biomarker Activity (AID 2284288). The following applies: primary human endothelial cells with macrophages. In outline: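 ELISA read-out of cell-surface CD40 at 24 h in human venular endothelial cell/macrophage co-cultures. Activity fitted in the positive direction against DMSO; parallel SRB staining (560 nm) gauges overt cytotoxicity.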

Read-out in test [5]: Interleukin-1 alpha (IL1a), IL1A (gene 3552)
Briefly: BSK_IMphg_IL1a: BioMAP Diversity Plus: IMphg Assay for Interleukin-1 alpha (IL1a) Biomarker Activity (AID 2284290). The following applies: primary human endothelial cells with macrophages. In outline:
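IL-1α is quantified by ELISA at 24 h in the endothelial/macrophage IMphg co-culture, with gain of signal fitted relative to DMSO. Parallel SRB total-protein staining flags overt toxicity.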

Read-out in test [6]: E-selectin (Homo sapiens) (UniProt P16581)
In words: BSK_IMphg_ESelectin: BioMAP Diversity Plus: IMphg Assay for Eselectin Biomarker Activity (AID 2284291). The following applies: primary human endothelial cells with macrophages. In outline:
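Analysed against DMSO baseline in the positive fitting direction, this endpoint is an ELISA read of E-selectin. It comes from human venular endothelial cells co-cultured with macrophages, sampled 24 h post-dose.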

A short description of test [7]: BSK_IMphg_SRB: Viability Assessment in the BioMAP Diversity Plus: IMphg Assay (AID 2284292).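 Note: measured one day after compound addition.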 The following applies: primary human endothelial cells with macrophages. Put shortly:
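SRB viability endpoint: cultures of human endothelial cells plus macrophages fixed with 10% TCA, stained with 0.1% SRB, read at 560 nm 24 h post-dosing. Only gain-of-signal fitted, relative to DMSO.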

Read-out in test [8]: Macrophage colony-stimulating factor (MCSF), CSF1 (gene 1435)
Briefly: BSK_IMphg_MCSF: BioMAP Diversity Plus: IMphg Assay for Macrophage colony-stimulating factor (MCSF) Biomarker Activity (AID 2284293). The following applies: primary human endothelial cells with macrophages. The method, then: as §1, with “plate.BSK_IMphg_MCSF” for “plate.BSK_IMphg_VCAM1”, “M-CSF” for “VCAM-1”, “BSK_IMphg_MCSF” for “BSK_IMphg_VCAM1”, “BSK_IMphg_MCSF,” for “BSK_IMphg_VCAM1,”, “'cytokine'” for “'cell adhesion molecules'”, “'colony stimulating factor'.” for “'Immunoglobulin CAM'.”
as §2

Read-out in test [9]: Interleukin-10 (IL10), IL10 (gene 3586)
Briefly: BSK_IMphg_IL10: BioMAP Diversity Plus: IMphg Assay for Interleukin-10 (IL10) Biomarker Activity (AID 2284294). The following applies: primary human endothelial cells with macrophages. Put shortly:
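IL-10 read by ELISA after 24 h chemical exposure of primary human venular endothelial cell/macrophage cocultures, with DMSO as baseline. Parallel SRB staining (560 nm) gauged overt cytotoxicity.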

The nature of test [10]: BSK_IMphg_SRB.Mphg: Macrophage Viability Assessment in the BioMAP Diversity Plus: IMphg Assay (AID 2284295). The following applies: primary human endothelial cells with macrophages. Here is the method: BSK_IMphg is a cell-based, multiplexed-readout assay that uses venular endothelial cells and macrophages, a human vascular primary cell, with measurements taken at 24 hours after chemical dosing in a microplate: 96-well plate.BSK_IMphg_SRB.Mphg is an assay component measured in the BSK_IMphg assay. It measures […] related to cell death using Sulforhodamine staining technology.Data from the assay component BSK_IMphg_SRB.Mphg was analyzed at the endpoint, BSK_IMphg_SRB.Mphg, in the positive analysis fitting direction relative to DMSO as the negative control and baseline of activity. Using a type of viability reporter, gain or loss-of-signal activity can be used to understand protein changes. To generalize the intended target to other relatable targets, this assay endpoint is annotated to the 'cell morphology' intended target family, where the subfamily is 'cell conformation'.
as §2

E-selectin (Homo sapiens), sequence (P16581 whole entry, looked up): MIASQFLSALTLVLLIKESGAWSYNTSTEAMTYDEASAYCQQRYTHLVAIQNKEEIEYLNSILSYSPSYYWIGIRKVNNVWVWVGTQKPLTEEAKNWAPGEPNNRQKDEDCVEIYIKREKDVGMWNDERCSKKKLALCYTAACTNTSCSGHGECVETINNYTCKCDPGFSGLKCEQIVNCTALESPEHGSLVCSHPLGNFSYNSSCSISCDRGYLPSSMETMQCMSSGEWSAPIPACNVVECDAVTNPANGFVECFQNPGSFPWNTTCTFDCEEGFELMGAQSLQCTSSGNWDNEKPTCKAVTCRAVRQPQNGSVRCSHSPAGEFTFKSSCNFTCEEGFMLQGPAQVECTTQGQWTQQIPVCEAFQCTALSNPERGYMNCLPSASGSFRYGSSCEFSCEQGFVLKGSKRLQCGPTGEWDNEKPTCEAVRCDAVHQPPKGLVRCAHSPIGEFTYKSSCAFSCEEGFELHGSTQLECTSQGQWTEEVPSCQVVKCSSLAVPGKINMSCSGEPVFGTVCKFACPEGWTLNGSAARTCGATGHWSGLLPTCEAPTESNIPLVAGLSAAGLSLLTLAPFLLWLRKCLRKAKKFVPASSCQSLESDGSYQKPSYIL

For `COC(=O)Cc1ccccc1`, the outcome in test [1] and in test [2] was inactive.
As for `O=C(O)CCC(F)(C(F)(F)F)C(F)(F)F`, the result in test [3], in [1], in test [4], in test [2], in test [5] and in test [6] was inactive. Also, the result in test [7], in test [8], in [9] and in test [10] was inactive.
In the case of `CC(=O)OC(c1ccccc1)C(Cl)(Cl)Cl` (centres undefined), the result in test [1] and in [2] was inactive.
In the case of `O=C(O)C(F)(F)C(F)(F)C(F)(F)C(F)(F)C(F)(F)C(F)(F)F`, the outcome in test [3], in test [1], in [4], in [2], in [5] and in test [6] was inactive. Besides, the result in [7], in [8], in test [9] and in test [10] was inactive.
Consider `O=C(O)C(F)(F)C(F)(F)C(F)(F)C(F)(F)C(F)(F)C(F)(F)C(F)(F)C(F)(F)C(F)(F)C(F)(F)F`, for which the outcome in test [3], in [4], in test [5], in test [6], in test [7] and in test [8] was inactive. In addition, the result in test [9] and in test [10] was inactive. For the same molecule, the AC50 was 5.12 µM (active) and 5.47 µM (active) in [1]; 6.09 µM (active) and 5.21 µM (active) in [2].

What is called AC50 is the concentration at which the activity in the assay is half-maximal.
